Screening data as filed in PubChem BioAssay.
An excerpt weighted towards active compounds, which were near 19% of everything screened.
HepG2 tox – kills HepG2 cells in TGF-b inhibitor counter-screen. hit rate 0.76% among 410,000. Potency, µM (series often up to 46.1 µM), actives largely listed as cytotoxic. HepG2 CAGA-GFP viability, ATP luminescence, 18 h
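HepG2 CAGA-GFP cells (1000/well, DMEM with 1% FBS) received compound, then TGF-beta at 500 pg/mL final, and were incubated 18 hours at 37 degrees C. Viability was read by CellTiter-Glo luminescence. Media-only wells were set as complete cell-killing and DMSO as no toxicity.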
TDP1 cell noCPT – qHTS for Inhibitors of human tyrosyl-DNA phosphodiesterase 1 (TDP1): qHTS in cells in absence of CPT; DT40 Tdp1-/- hTDP1 cells, no CPT, ATP luminescence, 48 h; Potency, µM (top dose mostly 46.2 µM), actives largely listed as inhibitors; hit rate 15% among 420,000; note: nearly all actives have a fitted effect of over 55% in size
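Stably hTDP1-transfected Tdp1-null chicken DT40 cells were treated with library compounds minus camptothecin and grown for at least 48 hr at 37 °C, after which cellular ATP was quantified by luminescence.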
ASM inhibitor – inhibitors of human secretory acid sphingomyelinase. placental ASM, HMU-PC fluorogenic substrate, 60 min. Potency, µM (titrated, usually from 57.5 µM), usual class: inhibitors. AID 504937. hit rate 0.006% among 340,000
Target sequence (P17405 47-631 limits assumed): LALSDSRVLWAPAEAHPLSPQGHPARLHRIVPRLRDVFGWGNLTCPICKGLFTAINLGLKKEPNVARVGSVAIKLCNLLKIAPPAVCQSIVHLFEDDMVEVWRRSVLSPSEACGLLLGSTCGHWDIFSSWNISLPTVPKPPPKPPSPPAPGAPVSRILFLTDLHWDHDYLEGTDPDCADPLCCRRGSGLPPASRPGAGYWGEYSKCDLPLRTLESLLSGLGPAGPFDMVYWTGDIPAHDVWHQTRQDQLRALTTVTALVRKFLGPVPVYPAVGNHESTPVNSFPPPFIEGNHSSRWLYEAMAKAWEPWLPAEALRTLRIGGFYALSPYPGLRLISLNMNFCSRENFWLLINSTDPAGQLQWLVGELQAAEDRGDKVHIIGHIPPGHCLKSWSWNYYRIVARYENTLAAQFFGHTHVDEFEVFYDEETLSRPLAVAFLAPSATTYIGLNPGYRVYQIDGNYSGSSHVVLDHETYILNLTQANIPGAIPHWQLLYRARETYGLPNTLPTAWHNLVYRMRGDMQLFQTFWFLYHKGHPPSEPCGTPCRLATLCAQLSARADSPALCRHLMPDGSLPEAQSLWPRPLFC
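Steps: dispense placental human ASM, pin compound, wait 10 min at room temperature, add HMU-PC0 substrate at 9 uM final, incubate 60 min at 37 °C, add stop solution raising pH to 10, read fluorescence.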
TGFb SMAD3 inh – blocks TGF-b signaling | HepG2 CAGA-GFP TGF-b/SMAD3 reporter, GFP fluorescence, 18 h; TGF-beta stimulated, 500 pg/mL final | hit rate 1.2% among 410,000 | Potency, µM (series often up to 46.1 µM), most hits filed as inhibitors | AID 588855; note: nearly all actives have a fitted effect of over 65% in size
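Per well, imaged GFP fluorescence of HEPG2 CAGA-GFP cells gives the signal; cells get compound, then TGF-beta (500 pg/mL final), 18 h at 37 degrees C; %Activity versus -TGF-beta and +DMSO controls.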
TDP1 cell CPT – DT40-hTDP1 cell growth loss with CPT; chicken DT40 Tdp1-/-;hTDP1 cells + 20 nM CPT, ATP luminescence, 48 h; Potency, µM (titrated, usually from 46.2 µM), most hits filed as inhibitors; hit rate 12% among 420,000; AID 686979; note: nearly all actives have a fitted effect of over 55% in size
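Chicken DT40 Tdp1-/- cells stably complemented with human TDP1 were seeded at 400 cells/well in medium containing 20 nM camptothecin, exposed to pin-transferred compounds, and grown at 37 °C for at least 48 hr. Viability was read as ATP luminescence.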
IL1B secr inh – inflammasome signaling inhibition, IL-1 beta readout | THP-1 LPS/ATP IL-1B secretion, AlphaLISA, 16 h; hits give low values | activity change, % at 57.5 µM | hit rate 4.7% among 360,000 | AID 743279; in the data active = activity change below about -50%; inconclusive = mostly about -30% to -49%
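Secreted IL-1B measured by AlphaLISA bead assay after 16 h compound exposure of THP-1 cells; compounds (final up to 57.5 uM) added 1 h before LPS (250 ng/mL) and ATP (1.25 mM) stimulation; lower signal means less secretion.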
Large screens that a line does not name were inactive. Unless noted, calls come from the whole dose curve; as a rule, active = well fitted curve in the direction sought with a large enough effect; inconclusive = small, poorly fitted or top-dose-only effect, or another doubt; inactive = no such curve, though single readings can be large; an effect the other way counts as inactive or inconclusive.

N/C(=N\OS(=O)(=O)c1ccc(Cl)cc1)c1ccccn1	TDP1 cell noCPT 16µM, TDP1 cell CPT inconclusive
CCOC(=O)[C@]12CCC=C1N(Cc1cccc3ccccc13)C(=O)[C@H](CC(=O)NCc1cccs1)C2	TDP1 cell noCPT inconclusive, TDP1 cell CPT inconclusive, IL1B secr inh -68.9 (no result: HepG2 tox, ASM inhibitor, TGFb SMAD3 inh)
CCc1cc2cc(C)cc(C)c2nc1SCC(=O)N1CCN(C(=O)c2ccco2)CC1	TDP1 cell noCPT inconclusive, TGFb SMAD3 inh inconclusive, TDP1 cell CPT inconclusive, IL1B secr inh -54
CC(/C=C1\SC(=S)N(NC(=O)c2cccc(O)c2)C1=O)=C\c1ccccc1	ASM inhibitor inconclusive, TGFb SMAD3 inh inconclusive, IL1B secr inh -100.8
CCOC(=O)c1c(O)cc(C)cc1Nc1ccccc1	none
Cc1cccc(-c2noc(CCCC(=O)NC3CCCC3)n2)c1	TDP1 cell noCPT inconclusive, TDP1 cell CPT inconclusive
C/C(=N\NC(=O)c1ccc(N2CCCC2=O)cc1)c1ccc(O)cc1O	TDP1 cell noCPT 3.7µM, TDP1 cell CPT 4.6µM
CC(C)OC(=O)c1ccc(NC(=O)CSc2nc(-c3cccs3)cc(C(F)(F)F)n2)cc1	TDP1 cell noCPT 29µM, TGFb SMAD3 inh inconclusive, TDP1 cell CPT 16µM (no result: ASM inhibitor, IL1B secr inh)
O=C(COc1ccc(Cl)cc1)Nc1nnc2n1CCS2	none (no result: ASM inhibitor, IL1B secr inh)
Cc1ccc(-c2cn3nc(N4CCCC(C(=O)Nc5ccc(F)cc5)C4)sc3n2)cc1 (stereo not given)	TDP1 cell noCPT 18.4µM, TDP1 cell CPT 16.4µM (no result: ASM inhibitor, IL1B secr inh)
Cc1cccn2c(=O)c3cc(C#N)c(=NC(=O)c4cccs4)n(CCCOC(C)C)c3nc12	TDP1 cell noCPT 18.4µM, TDP1 cell CPT inconclusive
COCCN(C(=O)CCC(=O)Nc1ccccn1)C(C(=O)NCCC(C)C)c1ccc(C)cc1 (stereo not given)	none
CN(C)c1ccc(-c2cc([C@H]3[C@@H]4C=CCC[C@@]4(C)C(=O)N3Cc3ccccc3)ccc2F)cc1	TDP1 cell noCPT 23µM, TDP1 cell CPT inconclusive
COc1ccc(/C=N/Nc2ncnc3c2[nH]c2ccc(C)cc23)c(OC)c1OC	TDP1 cell noCPT 14.6µM, TGFb SMAD3 inh inconclusive, TDP1 cell CPT inconclusive
Cc1ccc2[nH]c3c(NCCCN4CCCC4=O)ncnc3c2c1	TDP1 cell noCPT inconclusive, TDP1 cell CPT inconclusive
COc1ccc(/C(C)=N/NC(=O)c2ccccc2N)cc1	none
COc1ccc(N2CCN(C(=O)Nc3cn(CC(C)C)c(=O)c4ccccc34)CC2)cc1	TDP1 cell noCPT 14.6µM (no result: ASM inhibitor, IL1B secr inh)
COc1ccccc1NC(c1cccnc1)c1ccc2cccnc2c1O (stereo not given)	TDP1 cell noCPT inconclusive, TGFb SMAD3 inh inconclusive, TDP1 cell CPT inconclusive
CCN(CC)S(=O)(=O)c1ccc2[nH]cc(C(=O)NCCc3ccc(OC)c(OC)c3)c(=O)c2c1	TDP1 cell noCPT inconclusive
Cc1cc(C)c(S(=O)(=O)N2CCCC(C(=O)N3CCOCC3)C2)c(C)c1 (stereo not given)	TDP1 cell CPT inconclusive
CC(C)(C)OC(=O)NCC1CCC(C(=O)NC[C@H](CC(=O)O)c2ccc(Cl)cc2)CC1 (stereo not given in full)	none
O=C(C1CC1)N1CCc2cc(Br)c(S(=O)(=O)N3CCCCCC3)cc21	TDP1 cell noCPT inconclusive, TDP1 cell CPT 16.4µM
CC(=O)Oc1ccc(/C=C2/SC(=S)N(Cc3ccccc3)C2=O)cc1	none
O=C(O)c1ccc(Nc2nc3ccccc3nc2NS(=O)(=O)c2cccs2)cc1	none
CCOc1ccc2c(c1)NC(c1cccs1)=NC(c1ccc(F)cc1)=N2	TDP1 cell noCPT inconclusive, TGFb SMAD3 inh inconclusive, TDP1 cell CPT 23µM (no result: ASM inhibitor, IL1B secr inh)
